A short description of assay [1]: Nuclear factor erythroid 2-related factor 2/antioxidant responsive element (Nrf2/ARE) small molecule agonists: luciferase reporter gene qHTS assay in human keratinocytes (AID 1919969). Also: nearly all actives have a fitted effect of over 35% in size. Also: potency is read from the fitted curve at half-maximal effect. In general terms: In a reporter assay the amount or activity of a reporter protein is the signal.
Assay [2] deals with KiSS-1 receptor (Homo sapiens) (UniProt Q969F8). Nature of the assay: Human kisspeptin (KISS1R) small molecule agonists, calcium flux assay in KISS1R-HEK293 cells (AID 1920064; active = well fitted activation curve with a large enough effect in the repeat runs). The procedure, abridged: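 Kinetic calcium assay, 1 s sampling over 3 min at Ex/Em 480/540, in HEK293 cells engineered with human KISS1R; compounds delivered in DMSO after 1 h dye loading.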
Assay [3] can be described thus: G protein-coupled receptor (GPCR) small molecule agonists, calcium flux assay: HEK293 wild type cell line counter screen (AID 1920065). The procedure, abridged: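 Calcium-sensitive dye, loaded 1 h at 37 C into cells cultured 18 h, reports compound-evoked calcium release as fluorescence (Ex/Em 480/540), measured over 3 min. Agonist mode; 15-point titrations, triplicate.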

A short description of assay [4]: p53 small molecule agonists, cell-based qHTS assay with human liver microsomes (AID 1963577).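 Also: p53 response element beta-lactamase reporter cells with liver microsomes plus NADPH.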 Put shortly:
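Metabolically competent format: test substances, human liver microsomes and NADPH (both 0.5 mg/mL final) incubated with p53RE-bla cells 16 h at 37 C. Beta-lactamase reporter signal then quantified by fluorescence.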
In general terms: In qHTS, concentration-response curves come from the screen itself.

Assay [5] can be described thus: p53 small molecule agonists, cell-based qHTS assay with rat liver microsomes (AID 1963578). The procedure, abridged: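 Each plate received p53RE-bla cells, then compound, then rat liver microsomes and NADPH (both 0.5 mg/mL final). Plates were held 16 h at 37 C, and beta-lactamase activity was detected with LiveBLAzer over 2 h.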
Assay [6] can be described thus: p53 small molecule agonists, cell-based qHTS assay with human liver microsomes: qHTS cell viability counter screen (AID 1963579). Also: nearly all actives have a fitted effect of over 45% in size. The procedure, abridged: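 Tox21 library compounds, delivered from DMSO stocks, were tested on p53RE-bla cells together with 0.5 mg/mL human liver microsomes and 0.5 mg/mL NADPH (final) over 16 h at 37 C; CellTiter-Glo luminescence served as the cytotoxicity measure.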

Assay [7] in a line: p53 small molecule agonists, cell-based qHTS assay with rat liver microsomes: qHTS cell viability counter screen (AID 1963580). Also: nearly all actives have a fitted effect of over 45% in size. Put shortly:
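In HCT-116 cells carrying a p53 response element-bla reporter, compounds were metabolically activated in situ by rat liver microsomes with NADPH over 16 h. Cell ATP content then served as the cytotoxicity measure.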

Assay [8] can be described thus: p53 small molecule agonists, cell-based qHTS assay: qHTS cell viability counter screen (AID 1963581). Also: nearly all actives have a fitted effect of over 45% in size. The procedure, abridged: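 Following 5 h attachment, HCT-116 p53RE-bla cells took up compound for 16 h at 37 C; the reporter was read with B/G FRET substrate (2 h RT), and viability then via CellTiter-Glo ATP luminescence.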
The nature of assay [9]: p53 small molecule agonists, cell-based qHTS assay (AID 1963582; active = well fitted activation curve with a large enough effect in the signal ratio in the repeat runs, not every such curve was filed as active; the % refers to the signal ratio). The procedure, abridged: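 In this cell-based concentration-response screen, a p53 response element drives beta-lactamase; cells received DMSO-borne compounds after 5 h culture and were incubated a further 16 h before FRET substrate development.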
Assay [10] concerns the target 5-hydroxytryptamine receptor 2A (Homo sapiens) (UniProt P28223). The assay is described as follows: 5-hydroxytryptamine receptor 2A (HTR2A) small molecule antagonists, cell-based qHTS assay (AID 1963586). Also: nearly all actives have a fitted effect of over 45% in size. Also: potency is read from the fitted curve at half-maximal effect. The procedure, abridged:
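Antagonist-mode intracellular calcium assay: DOI (4 nM) added after 5 min compound pre-incubation at room temperature to dye-loaded HTR2A-CHO cells. Fluorescence followed for 3 min, sampled every second.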

The target is the same in assay [11]. Nature of the assay: 5-hydroxytryptamine receptor 2A (HTR2A) small molecule agonists, cell-based qHTS assay (AID 1963587). Also: nearly all actives have a fitted effect of over 30% in size. Also: potency is read from the fitted curve at half-maximal effect. Put shortly:
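HTR2A-CHO cells, plated 18 h at 37 C/5% CO2, dye-loaded 1 h at 37 C; compounds in DMSO added by pin tool (agonist mode). Intracellular calcium flux read as kinetic fluorescence on FDSS over 2 min at 1 s intervals.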

In assay [12] the target is Muscarinic acetylcholine receptor M1 (Homo sapiens) (UniProt P11229). The assay is described as follows: Cholinergic receptor muscarinic 1 (CHRM1) small molecule agonists, cell-based qHTS assay (AID 1963589). Also: nearly all actives have a fitted effect of over 35% in size. The procedure, abridged: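 Measures agonist-induced intracellular calcium rise. Stable human CHRM1 CHO line, 1 h dye load at 37 C, compounds from DMSO, kinetic fluorescence read.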

Assay [13] addresses Beta-2 adrenergic receptor (Homo sapiens) (UniProt P07550). The assay is described as follows: Adrenergic beta2 receptor (ADRB2) small molecule antagonists, cell-based qHTS assay (AID 1963592). Also: nearly all actives have a fitted effect of over 50% in size. Also: potency is read from the fitted curve at half-maximal effect. Put shortly:
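Cells (CHO, stable ADRB2 overexpression) incubated 18-20hr at 37C; compounds added from DMSO; agonist mix (1nM isoproterenol, 100uM IBMX, 25uM Ro-20-1724) added; 0.5hr RT; d2-cAMP and anti-cAMP-cryptate added; 1hr RT; 665/615 nm read.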

In assay [14] the target is D(2) dopamine receptor (Homo sapiens) (UniProt P14416). Nature of the assay: Dopamine D2 receptor (DRD2) small molecule agonists, cell-based qHTS assay (AID 1963594). Also: nearly all actives have a fitted effect of over 35% in size. Put shortly:
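HEK293 cells stably expressing DRD2 were cultured 24 h at 37 C, then given Ro20-1724 (0.1 mM final) and compounds for 10 min at room temperature. NKH477 (200nM) was then added for 30 min. cAMP was read by HTRF.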

The target is the same in assay [15]. Nature of the assay: Dopamine D2 receptor (DRD2) small molecule antagonists, cell-based qHTS assay (AID 1963595; active = well fitted inhibition curve with a large enough effect in the signal ratio in the repeat runs, with a control signal flat; the % refers to the signal ratio). Put shortly: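 Antagonist mode in DRD2-HEK293 cells: after compound addition with 0.1 mM Ro20-1724, cells received quinpirole (12 nM) and NKH477 (200 nM) for 30 min at room temperature; HTRF cAMP read after 1 h detection.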
In assay [16] the target is Muscarinic acetylcholine receptor M1 (Homo sapiens) (UniProt P11229). The assay is described as follows: Cholinergic receptor muscarinic 1 (CHRM1) small molecule antagonists, cell-based qHTS assay (AID 1963588). Also: nearly all actives have a fitted effect of over 40% in size. Also: potency is read from the fitted curve at half-maximal effect. The procedure, abridged:
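CHRM1-CHO calcium-flux assay, antagonist mode. Cells were seeded 18 h, dye-loaded 1 h at 37 C and given compound for 5 min at RT, then acetylcholine was added at 50nM. FDSS fluorescence was read 3 min; 15 concentrations, three runs.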

The nature of assay [17]: cAMP Responsive Elements (CRE) small molecule antagonists, cell-based qHTS assay (AID 1963591; active = well fitted inhibition curve with a large enough effect in the signal ratio in the repeat runs, not every such curve was filed as active; the % refers to the signal ratio). Put shortly:
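HEK293T cells carrying a CRE-driven beta-lactamase reporter receive compound and NKH477 (0.25 uM final) for 3 h. Fluorescence from LiveBLAzer B/G FRET substrate is read after 2 h at room temperature.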

Assay [18] addresses Gonadotropin-releasing hormone receptor (Homo sapiens) (UniProt P30968). Nature of the assay: Human gonadotropin-releasing hormone receptor (GnRHR) small molecule agonists, calcium flux assay in GnRHR-HEK293 cells (AID 1920063). Also: nearly all actives have a fitted effect of over 35% in size. Also: potency is read from the fitted curve at half-maximal effect. The procedure, abridged:
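We seeded human GnRHR-expressing HEK293 cells for 18 hours, loaded them with calcium dye for an hour at 37 C, added test compounds, and recorded fluorescence intensity kinetically for three minutes.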
Background: A change in cytosolic calcium serves as a functional read-out for many receptors and channels.

Assay [19] is described as follows: cAMP Responsive Elements (CRE) small molecule agonists, cell-based qHTS assay (AID 1963590). Put shortly: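 A CRE-responsive beta-lactamase reporter in HEK 293T cells was used. Treatment ran 3 h at 37 C; detection used LiveBLAzer B/G FRET substrate for 2 h at room temperature.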
Assay [20] has as its target Beta-2 adrenergic receptor (Homo sapiens) (UniProt P07550). The assay is described as follows: Adrenergic beta2 receptor (ADRB2) small molecule agonists, cell-based qHTS assay (AID 1963593).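 Also: CHO cells stably overexpressing human ADRB2.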 Put shortly:
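CHO cells stably over-expressing ADRB2 were plated overnight at 37C, then dosed with compounds plus a stimulation mix containing 100uM IBMX and 25uM Ro-20-1724 for 0.5hr at room temperature. cAMP was measured by HTRF competition, 1hr.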

Structures are written as SMILES. “And” between values parts separate entries of the source, which are not always exact repeats. Identical values can stand only once. Records with an inconclusive call do not appear. The source made the active and inactive calls. Unless noted, calls follow the shape of the full dose curve.

Sequence of Muscarinic acetylcholine receptor M1 (Homo sapiens) (P11229 whole entry, looked up): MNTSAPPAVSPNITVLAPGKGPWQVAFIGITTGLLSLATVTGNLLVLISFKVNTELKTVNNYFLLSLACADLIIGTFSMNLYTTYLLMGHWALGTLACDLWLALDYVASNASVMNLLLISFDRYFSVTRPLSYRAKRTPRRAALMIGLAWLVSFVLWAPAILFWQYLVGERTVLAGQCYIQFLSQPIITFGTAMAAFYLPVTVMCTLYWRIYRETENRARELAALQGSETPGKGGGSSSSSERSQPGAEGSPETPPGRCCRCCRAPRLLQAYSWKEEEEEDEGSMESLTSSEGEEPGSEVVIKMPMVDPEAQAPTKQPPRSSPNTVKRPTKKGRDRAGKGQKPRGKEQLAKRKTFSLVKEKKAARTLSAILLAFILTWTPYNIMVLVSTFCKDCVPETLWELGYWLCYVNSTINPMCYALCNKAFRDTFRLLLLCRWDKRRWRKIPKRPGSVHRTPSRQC
Sequence of Beta-2 adrenergic receptor (Homo sapiens) (P07550 whole entry, looked up): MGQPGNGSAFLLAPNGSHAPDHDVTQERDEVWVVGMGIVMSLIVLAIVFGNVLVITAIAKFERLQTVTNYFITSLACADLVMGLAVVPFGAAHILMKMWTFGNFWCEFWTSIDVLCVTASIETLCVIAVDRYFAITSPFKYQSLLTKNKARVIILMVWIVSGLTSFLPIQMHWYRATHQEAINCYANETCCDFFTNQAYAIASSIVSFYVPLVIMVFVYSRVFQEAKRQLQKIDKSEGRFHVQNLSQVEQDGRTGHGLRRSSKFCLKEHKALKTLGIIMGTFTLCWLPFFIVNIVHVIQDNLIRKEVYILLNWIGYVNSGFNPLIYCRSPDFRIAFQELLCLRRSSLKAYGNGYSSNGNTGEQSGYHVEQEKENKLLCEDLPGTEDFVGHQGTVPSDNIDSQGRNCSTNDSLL
Sequence of D(2) dopamine receptor (Homo sapiens) (P14416 whole entry, looked up): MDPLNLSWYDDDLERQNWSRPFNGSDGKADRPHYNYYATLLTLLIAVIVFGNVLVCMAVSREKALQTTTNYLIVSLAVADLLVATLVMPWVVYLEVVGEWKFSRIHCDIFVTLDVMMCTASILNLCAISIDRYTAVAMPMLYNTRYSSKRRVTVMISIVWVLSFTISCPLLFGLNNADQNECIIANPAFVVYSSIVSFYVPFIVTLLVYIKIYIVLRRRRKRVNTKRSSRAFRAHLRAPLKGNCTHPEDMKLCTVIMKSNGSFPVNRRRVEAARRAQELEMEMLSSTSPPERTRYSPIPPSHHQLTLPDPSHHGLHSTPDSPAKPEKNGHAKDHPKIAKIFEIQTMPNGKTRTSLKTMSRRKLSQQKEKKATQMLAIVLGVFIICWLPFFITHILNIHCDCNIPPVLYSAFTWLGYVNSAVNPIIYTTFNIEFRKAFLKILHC
Sequence of KiSS-1 receptor (Homo sapiens) (Q969F8 whole entry, looked up): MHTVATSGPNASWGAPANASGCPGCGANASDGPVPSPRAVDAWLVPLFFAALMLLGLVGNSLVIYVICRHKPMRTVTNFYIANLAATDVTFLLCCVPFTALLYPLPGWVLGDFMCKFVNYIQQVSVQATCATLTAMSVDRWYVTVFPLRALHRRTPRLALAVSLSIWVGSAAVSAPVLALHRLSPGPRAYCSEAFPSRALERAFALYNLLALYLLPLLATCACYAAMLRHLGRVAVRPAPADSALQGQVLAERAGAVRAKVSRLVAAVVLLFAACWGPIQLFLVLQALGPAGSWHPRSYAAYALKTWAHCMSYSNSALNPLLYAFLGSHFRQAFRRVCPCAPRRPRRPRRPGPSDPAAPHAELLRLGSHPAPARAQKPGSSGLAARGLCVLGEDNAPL
Sequence of 5-hydroxytryptamine receptor 2A (Homo sapiens) (P28223 whole entry, looked up): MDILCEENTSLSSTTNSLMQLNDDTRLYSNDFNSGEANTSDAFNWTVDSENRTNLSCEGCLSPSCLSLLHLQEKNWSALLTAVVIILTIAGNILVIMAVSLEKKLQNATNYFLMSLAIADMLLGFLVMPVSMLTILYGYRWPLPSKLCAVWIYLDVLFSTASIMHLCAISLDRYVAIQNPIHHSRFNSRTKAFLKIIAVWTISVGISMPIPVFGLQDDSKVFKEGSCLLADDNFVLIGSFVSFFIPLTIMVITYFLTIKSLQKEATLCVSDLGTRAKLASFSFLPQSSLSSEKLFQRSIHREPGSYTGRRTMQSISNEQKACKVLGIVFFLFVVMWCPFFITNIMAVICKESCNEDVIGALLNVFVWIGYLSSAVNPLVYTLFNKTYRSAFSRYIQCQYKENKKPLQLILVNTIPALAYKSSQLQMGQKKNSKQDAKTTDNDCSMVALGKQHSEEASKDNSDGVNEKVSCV
Sequence of Gonadotropin-releasing hormone receptor (Homo sapiens) (P30968 whole entry, looked up): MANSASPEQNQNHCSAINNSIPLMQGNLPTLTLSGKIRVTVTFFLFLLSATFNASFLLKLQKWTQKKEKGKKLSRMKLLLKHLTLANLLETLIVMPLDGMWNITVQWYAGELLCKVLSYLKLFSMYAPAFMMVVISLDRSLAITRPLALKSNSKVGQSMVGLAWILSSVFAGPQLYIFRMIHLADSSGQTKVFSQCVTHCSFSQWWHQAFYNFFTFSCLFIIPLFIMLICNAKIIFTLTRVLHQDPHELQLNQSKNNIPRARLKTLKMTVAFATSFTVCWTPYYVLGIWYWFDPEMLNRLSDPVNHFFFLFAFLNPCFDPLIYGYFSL

`CCC(CN)=C(c1ccccc1)c1ccccc1`: the Potency result in assay [1], in assay [2], in assay [3], in [4], in assay [5] and in assay [6] was “inactive” in each case. The Potency result in [7], in [8], in assay [9], in assay [10], in [12] and in assay [13] was “inactive” in each case. For the same molecule, the Potency result in assay [14] and in [15] was “inactive” each time. Besides, the Potency in assay [11] is 23.9 µM (active).

For the molecule `Cc1cc(O)ccc1O`, the Potency in assay [1] was 24.6 µM (active). Further, the Potency entry in assay [2], in assay [3], in assay [4], in assay [5], in assay [7] and in [8] was “inactive” throughout. Also, the Potency result in assay [10], in assay [11], in assay [16], in assay [12] and in assay [13] was “inactive” each time.

In the case of `C=CC(=O)OCCCCCCOC(=O)C=C`, the Potency in assay [1] was 27.6 µM (active) and 24.3 µM (active). For the same molecule, the Potency result in assay [2], in assay [3], in assay [4], in [5], in assay [6] and in assay [8] was “inactive” in each case. In addition, the Potency result in assay [10], in assay [11], in [16], in [12], in assay [17] and in [13] was “inactive” throughout. Moreover, the Potency entry in assay [14] and in assay [15] was “inactive” throughout.

`Clc1ccc(Cn2c(CN3CCCC3)nc3ccccc32)cc1`: the Potency in assay [1] was 33.5 µM (active). Also, the Potency result in assay [2], in assay [3], in [4], in assay [5], in assay [7] and in assay [8] was “inactive” throughout. The Potency entry in assay [12], in assay [13], in assay [14] and in assay [15] was “inactive” in each case.

For the molecule `CN1CCN(CCC(=O)N2c3ccccc3Sc3ccc(C(F)(F)F)cc32)CC1`, the Potency entry in assay [1], in assay [2], in assay [3], in [4], in [5] and in [7] was “inactive” throughout. Further, the Potency entry in assay [12], in assay [14] and in assay [15] was “inactive” throughout. Besides, the Potency was 4.1 µM (active) in assay [10], 0.146 µM (active) in assay [16] and 29.8 µM (active) in assay [13].

Regarding `O[C@@H](c1cc(C(F)(F)F)nc2c(C(F)(F)F)cccc12)[C@H]1CCCCN1`, the Potency result in assay [1], in assay [4], in assay [5], in assay [6], in assay [7] and in [14] was “inactive” each time. In addition, in assay [15], the Potency result was “inactive”. For the same molecule, the Potency in assay [18] was 16.9 µM (active); in assay [10], 3.65 µM (active).

Take `CCc1oc2ccccc2c1C(=O)c1cc(Br)c(O)c(Br)c1`: the Potency entry in [1], in assay [18], in assay [3], in [7], in [8] and in assay [19] was “inactive” throughout. For the same molecule, the Potency entry in [17], in assay [13], in [14] and in [15] was “inactive” throughout.

Take `c1cc(OCC2CO2)cc(OCC2CO2)c1` (configuration not stated): in [1], the Potency was 24.1 µM (active). Moreover, the Potency result in assay [2], in assay [3], in [4], in assay [5], in assay [7] and in assay [10] was “inactive” each time. Further, the Potency result in [11], in assay [16], in [12], in [13], in assay [14] and in assay [15] was “inactive” each time.

In the case of `Oc1ccc(-c2ccccc2)c(Cl)c1`, the Potency in [1] was 54.5 µM (active); in assay [10], 26.5 µM (active). Also, the Potency entry in assay [2], in assay [3], in [4], in assay [5], in [7] and in [8] was “inactive” throughout. Also, the Potency result in assay [9], in assay [16], in assay [12], in assay [13], in [20] and in assay [14] was “inactive” in each case. The Potency entry in assay [15] is “inactive”.

Values taken from PubChem BioAssay (Tox21).
